In PubChem BioAssay AID1619 (SRMLSC, 2009):
Hit rate of the full screen: of about 220,000 compounds, about 830 (0.38%) were called active. Only a sample is shown. Entries with a potency or affinity are not part of this list. Unmarked numbers belong to inactive results.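 How the source made its calls: active means compound inhibiting the enzyme by more than half at any dose during confirmatory dose-response retesting; inconclusive means strong single-dose inhibitors picked by rank but not retested; inactive means the rest.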

target: Leucine aminopeptidase (Plasmodium falciparum (isolate 3D7)) (UniProt Q8IL11); test: P. falciparum M17LAP inhibitors, primary screen, biochemical, fluorogenic H-Leu-NHMec substrate, 1536-well (AID 1619); settings: recombinant M17LAP, H-Leu-NHMec fluorogenic kinetic assay; at 30 µM; hits give high values;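 further: plate controls were full reaction with DMSO carrier for no effect and no enzyme background for full effect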
Sequence (Q8IL11 whole entry, looked up): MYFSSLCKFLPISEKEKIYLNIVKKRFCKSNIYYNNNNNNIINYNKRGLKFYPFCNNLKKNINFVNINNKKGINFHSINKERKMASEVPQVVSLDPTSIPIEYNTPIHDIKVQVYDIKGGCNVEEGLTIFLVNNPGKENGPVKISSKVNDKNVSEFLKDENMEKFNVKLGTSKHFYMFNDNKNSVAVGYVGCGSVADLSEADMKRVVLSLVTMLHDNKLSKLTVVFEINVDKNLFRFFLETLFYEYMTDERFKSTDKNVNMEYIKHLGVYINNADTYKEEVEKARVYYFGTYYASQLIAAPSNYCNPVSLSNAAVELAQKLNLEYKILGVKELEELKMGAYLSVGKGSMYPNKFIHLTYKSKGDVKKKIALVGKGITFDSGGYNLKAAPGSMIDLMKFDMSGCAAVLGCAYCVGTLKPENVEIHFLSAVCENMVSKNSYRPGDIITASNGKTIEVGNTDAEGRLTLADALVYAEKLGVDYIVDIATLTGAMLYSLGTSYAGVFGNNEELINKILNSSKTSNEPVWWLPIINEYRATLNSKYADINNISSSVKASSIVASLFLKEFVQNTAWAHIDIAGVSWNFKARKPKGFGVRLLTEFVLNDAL

SMILES	inhibition [%]
COc1ccccc1C(=O)N1CCN(Cc2nc3cc([N+](=O)[O-])ccc3n2C)CC1	6.22
COc1cccc(NS(=O)(=O)c2cc(C)sc2C)c1	11.3
Cc1cc(S(=O)(=O)Nc2cccc(Cl)c2)c(C)s1	4.03
CC(=O)Nc1ccc(C2=NN(C)C(=NCc3ccccc3)SC2)cc1	-2.31
N=c1n(Cc2ccc(Cl)cc2)c2ccccc2n1CC(O)COc1ccccc1 (stereo not given)	6.49
COc1ccc(C(=O)N/N=C(\C)c2ccc3c(c2)C2C=CCC2C(c2ccccc2)N3)cc1 (stereo not given)	20.2
Cc1c(Cl)cccc1NS(=O)(=O)c1ccc2c(c1)C1C=CCC1C(c1ccc(C(=O)O)cc1)N2 (stereo not given)	47.6
COc1ccc(N2C(=O)C3CCCN3C2c2ccc(C)cc2)cc1Cl (stereo not given)	-8.88
CSCCC(NS(=O)(=O)c1ccc2ccccc2c1)C(=O)O (stereo not given)	12.2
CSCCC(NS(=O)(=O)c1ccc(Cl)c(Cl)c1)C(=O)O (stereo not given)	-4.93
O=C(NCCn1cc(SCc2ccc(F)cc2)c2ccccc21)c1ccccc1F	12.4
COC(=O)c1cccc(Cn2c(Cl)c(/C=N/NC(=O)c3ccccc3Cl)sc2=O)c1	13.4
O=C(O)c1cccc(Cn2c(Cl)c(/C=N/NC(=O)c3ccc(O)cc3)sc2=O)c1	53.6
O=C(O)c1cccc(Cn2c(Cl)c(/C=N/NC(=O)c3cc4ccccc4cc3O)sc2=O)c1	-0.68
COc1ccc(C(=O)N/N=C/c2sc(=O)n(Cc3cccc(C(=O)O)c3)c2Cl)cc1	43.6
O=C(O)c1cccc(Cn2c(Cl)c(/C=N/NC(=O)c3cccc(O)c3)sc2=O)c1	34
O=C(O)c1cccc(Cn2c(Cl)c(/C=N/NC(=O)c3ccccc3O)sc2=O)c1	35.2
COC(=O)/C(=N/Nc1cccc(C)c1)N1CCCc2ccccc21	1.03
Oc1ccc(CCc2n[nH]c(=S)n2-c2ccc(F)cc2)cc1	-8.27
COc1ccc(N2C(=O)CC(Sc3n[nH]c(-c4ccccc4)n3)C2=O)cc1 (stereo not given)	16.4
CCOc1ccccc1N1C(=O)CC(Sc2ncccc2C(=O)O)C1=O (stereo not given)	17.5
CCOC(=O)CN1C(=O)C(Sc2n[nH]c(-c3ccccc3)n2)CCc2ccccc21 (stereo not given)	16.8
COc1ccc(N2C(=O)CC(Sc3n[nH]c(-c4ccc(C)cc4)n3)C2=O)cc1 (stereo not given)	51.7
COc1cc2ncnc(NCc3ccccc3)c2cc1OC	14.9

SMILES	inhibition [%]
O=S(=O)(c1cccs1)N1CN(Cc2ccccc2)c2nc3ccccc3nc21	-4.62
CCC(=O)NCc1csc(-c2cccs2)n1	-3.47
O=C(Nc1cc(N2CCOCC2)ncn1)NC1(C(F)(F)F)Oc2ccccc2O1	5.1
O=C(NCCN1CCOCC1)NC1(C(F)(F)F)Oc2ccc(Cl)cc2O1 (stereo not given)	28.4
Cn1nc(C(F)(F)F)c(-c2ccc(F)cc2)c1NC(=O)c1cccnc1	-2.14
COc1ccc(/C=C2\NC(=O)C(C=NCc3ccccc3)=C2O)cc1	0.26
COc1ccc(-c2nnc(SCC(=O)NCCc3ccccc3)o2)cc1	-10.2
CCc1ccc(C(=O)CSc2nc3ccccc3c(=O)[nH]2)cc1	-2.74
Cc1cc(C)nc(SCC(=O)OCN2C(=O)c3ccccc3C2=O)n1	8.29
Cc1ccc(C(=O)CSc2nc(C)cc(=O)[nH]2)cc1	9.23
Cc1ccc(NC(=O)CSc2nnc(CCC(=O)O)c(=O)[nH]2)cc1	13.7
Cc1ccc(C(=O)CSc2nnc(C)s2)cc1	-0.76
Cn1cnnc1SCC(=O)OCN1C(=O)c2ccccc2C1=O	3.47
CCCn1c(SCC(=O)c2ccc(CC)cc2)n[nH]c1=O	26.6
CC(=O)Nc1ccc(NC(=O)CSc2ccc(C)cc2)cc1	-3.31
CCOC(=O)C[N+](C)(C)CCOC1CC2CCC1(C)C2(C)C (stereo not given)	3.08
O=C(c1cnn2c(C(F)(F)F)cc(-c3ccc4c(c3)OCO4)nc12)N1CCCCC1	6.7
O=C(NCCC1=CCCCC1)C1CCN(C(=O)Cc2ccccc2)CC1	6.09
O=C(CSc1n[nH]c(-c2cccs2)n1)N1CCCc2ccccc21	1.29
Fc1ccc(CNc2nc3ccccc3n3cnnc23)cc1	-2.38
CCOC(=O)C1CN(S(=O)(=O)c2ccccc2)CCN1S(=O)(=O)c1ccccc1 (stereo not given)	-13.2
CCCCCn1c(CNC(=O)COC)nc2ccccc21	-1.06
CN(CC(=O)Nc1ccc(N2CCOCC2)cc1)CC(=O)Nc1cccc(C#N)c1	17.1
CC(C)(C)c1ccc(C(=O)CSc2n[nH]c(=O)[nH]c2=O)cc1	-4.96

SMILES	inhibition [%]
CC(C)Oc1ccc(C(CC(=O)O)NC(=O)C(Sc2ccccc2)c2ccccc2)cc1 (stereo not given)	19.5
Cc1ccc(C(=O)CSc2n[nH]c(C)n2)cc1	46.4
Cc1nc(SCC(=O)c2ccc(F)cc2)n[nH]1	19.2
CC(C)Oc1ccc(C(CC(=O)O)NC(=O)C2CCCCC2)cc1 (stereo not given)	4.14
CC(C)(C)c1ccc(C(=O)CSc2nc3ccccc3c(=O)[nH]2)cc1	9.78
O=C(CCC(=O)Nc1ccccc1)NNC(=O)c1ccccc1Cl	-1.79
CCCN1Cc2cccc(C(=O)Nc3ccc(C)cc3)c2C1=O	-1.02
COCCNC(=S)N1CCC(Cc2ccccc2)CC1	1.83
CC(=O)Nc1ccc(Sc2ccccc2C(=O)O)cc1	6.89
CCOC(=O)C1CCCN(C(=O)c2cc(Nc3ccc(OC)cc3OC)nc3ccccc23)C1 (stereo not given)	-1.02
O=C(NCCc1ccc(S(=O)(=O)N2CCCC2)cc1)c1cccs1	22.4
O=C(CSc1nnc(CNC(=O)c2ccco2)o1)Nc1ccccc1	21.5
O=C1NC(=S)S/C1=C\c1cc2ccccc2nc1N1CCCCC1	8.4
COc1ccc2nc(N3CCCCC3)c(/C=C3\SC(=S)NC3=O)cc2c1	15.3
O=C(CSCc1ccccc1Br)N/N=C/c1ccc(OCC(=O)N2CCCCC2)cc1	9.49
O=C1NC2(CCCCC2)C(=O)N1/N=C/c1ccccc1Br	-1.17
CCCc1nc2ccccc2c(=O)n1/N=C/c1ccc(O)cc1	-6.52
CCCc1nc2ccccc2c(=O)n1/N=C/c1ccccc1O	-13.5
Cc1ccc(-c2cccc(NC(=O)C3C(C(=O)O)[C@@H]4C=C[C@H]3C4)c2)o1 (stereo not given in full)	22.7
Cc1ccc(-c2ccc(NC(=O)C3C4C=CC(C4)C3C(=O)O)cc2)o1 (stereo not given)	51.5
CCOC(=O)C/C(C)=N/NC(=O)C1CC1(c1ccccc1)c1ccccc1 (stereo not given)	-7.82
Cc1cc(NC(=O)c2ccc(NC(=O)C3CC3)cc2)no1	-1.13
COc1ccc(Br)cc1CN(C)C(C)C(=O)Nc1cccc(C(C)=O)c1 (stereo not given)	-4.69
CC1CCc2nn(CC(=O)Nc3ccc(F)cc3F)cc2C1 (stereo not given)	6.54

SMILES	inhibition [%]
Cc1ccc(NC(=O)Cn2cc3c(n2)CCC(C)C3)cc1 (stereo not given)	-7.43
CC1CCN(S(=O)(=O)c2ccc3ncn(CC(=O)N(C)Cc4ccccc4)c(=O)c3c2)CC1	3.66
COc1ccc(N2C(=O)CCC(C(=O)N3CCCCCC3)C2c2ccc(OC)c(OC)c2)cc1 (stereo not given)	-1.54
CCCCC(CC)C(=O)NCC(C)NC(=O)C(CC)CCCC (stereo not given)	2.99
CCOc1ccc(C(=O)NCC(=O)OCC(=O)Nc2ccccc2OCC)cc1	0.01
CC(OC(=O)Cc1coc2ccc3ccccc3c12)C(=O)Nc1ncc(Cl)cc1Cl (stereo not given)	5.82
Cn1c(=O)[nH]c(=O)c2c1nc(NC1CCCCC1)n2CC(=O)NC1CCCCC1	10.2
COc1cccc(NC(=O)CC2COc3ccccc3O2)c1 (stereo not given)	7.49
COc1cc(OC)c(OC)cc1NC(=O)CC1COc2ccccc2O1 (stereo not given)	-17.5
COc1ccc(C)cc1NC(=O)CC1COc2ccccc2O1 (stereo not given)	4.49
COc1ccc(NC(=O)CCC2COc3ccccc3O2)c(OC)c1 (stereo not given)	11.9
FC(F)(F)c1ccccc1NC(=S)N1CCN(c2ccccn2)CC1	1.6
Oc1cc(Cc2ccccc2)cnc1CN1CCOCC1	-3.17
CCCCCOP(=O)(c1ccccc1)c1ccccc1	-7.38
CCc1ccc(-n2c(SCC(=O)N3Cc4ccccc4CC3C(=O)O)nnc2-c2ccncc2)cc1 (stereo not given)	-6.38
CC(c1ccon1)N(C)Cc1c(C(=O)N(C)Cc2ccccc2)nc2ccccn12 (stereo not given)	11.8
Cc1cc(C(=O)CSc2cccc[n+]2[O-])c(C)n1-c1ccc(Br)cc1	1.39
CCN1c2ccccc2-c2nc3ccccc3n2C1c1cccnc1 (stereo not given)	-45
O=C(COC(=O)CCC(=O)c1ccc(Cl)cc1)NC1CC1	10.9
O=C(c1ccccc1Cl)N1CCn2c1nc1ccccc12	24.5
CCOCCCn1c(SCC(=O)Nc2cc(C(C)(C)C)nn2-c2ccccc2)nc2ccccc2c1=O	-8.18
O=C(O)c1cccc(N2C(=O)/C(=C/c3ccc([N+](=O)[O-])cc3)C=C2c2ccccc2)c1	31.6
O=C1/C(=C/c2ccc([N+](=O)[O-])cc2)C=C(c2ccccc2)N1c1ccccc1	1.75
